Laboratory results published in PubChem BioAssay AID504339 (National Center for Advancing Translational Sciences (NCATS), 2011).
Out of some 390,000 compounds screened, about 17,000 (4.4%) were called active. Another 8% or so got no clear call; they are omitted. Calls follow the shape of the dose curve; as a rule, active = well fitted inhibition curve with a large enough effect; inconclusive = small, poorly fitted or top-dose-only effect; inactive = no such curve, though single readings can be large or run the other way. For the sample, actives were picked, then their nearest neighbours and some compounds at random.

target: Lysine-specific demethylase 4A (Homo sapiens) (UniProt O75164); assay: qHTS Assay for Inhibitors of JMJD2A-Tudor Domain; details: AlphaScreen JMJD2A-Tudor / H3K4me3 peptide binding; series mostly up to 114 µM; activity change, negative = inhibition: at the top concentration; also: nearly all actives have a fitted effect of over 50% in size
Sequence (O75164 whole entry, looked up, the tested form may be a part): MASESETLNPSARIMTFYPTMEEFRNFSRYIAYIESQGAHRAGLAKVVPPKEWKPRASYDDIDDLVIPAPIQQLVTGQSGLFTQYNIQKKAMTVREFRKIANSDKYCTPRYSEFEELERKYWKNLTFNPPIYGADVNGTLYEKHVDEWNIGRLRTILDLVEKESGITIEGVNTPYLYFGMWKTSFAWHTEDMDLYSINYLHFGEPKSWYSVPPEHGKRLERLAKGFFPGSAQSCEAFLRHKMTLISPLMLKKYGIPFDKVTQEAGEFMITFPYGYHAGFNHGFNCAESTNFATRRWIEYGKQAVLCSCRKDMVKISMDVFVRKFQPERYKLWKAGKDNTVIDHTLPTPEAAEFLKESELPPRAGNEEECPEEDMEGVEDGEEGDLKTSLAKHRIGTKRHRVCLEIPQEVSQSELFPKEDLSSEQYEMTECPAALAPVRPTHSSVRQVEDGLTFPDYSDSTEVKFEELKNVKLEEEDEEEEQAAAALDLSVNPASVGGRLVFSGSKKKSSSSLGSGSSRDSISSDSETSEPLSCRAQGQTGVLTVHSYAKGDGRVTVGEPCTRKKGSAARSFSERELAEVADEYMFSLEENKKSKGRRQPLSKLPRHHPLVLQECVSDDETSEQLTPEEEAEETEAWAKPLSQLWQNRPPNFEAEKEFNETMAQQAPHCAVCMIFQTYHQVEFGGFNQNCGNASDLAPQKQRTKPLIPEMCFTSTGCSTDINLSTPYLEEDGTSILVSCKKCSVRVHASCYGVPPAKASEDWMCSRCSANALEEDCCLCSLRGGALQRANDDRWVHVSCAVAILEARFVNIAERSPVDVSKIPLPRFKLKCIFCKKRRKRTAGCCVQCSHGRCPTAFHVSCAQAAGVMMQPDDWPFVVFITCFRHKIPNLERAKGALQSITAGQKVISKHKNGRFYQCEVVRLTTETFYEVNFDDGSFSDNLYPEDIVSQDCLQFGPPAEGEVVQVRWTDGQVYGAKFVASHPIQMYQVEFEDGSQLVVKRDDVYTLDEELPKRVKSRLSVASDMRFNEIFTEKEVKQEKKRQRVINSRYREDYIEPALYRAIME
Text: JMJD2A is a jumonji-domain-containing lysine demethylase that uses Fe(II) together with 2-OG to effect oxidative demethylation of histones. Methylation is one of many […] modification that affect epigenetic transcription. […] It is proposed that the functions of JmjD2A binding to the histones, is to maintain marks after they are installed and to spread the modifications by […], establishing a self-propagating cycle for rapid methylation over a large area of chromatin. […] Thus, small molecule targeting of the JMJD2A-tudor domain interaction with its target methylhistone mark is expected to enable sophisticated experiments probing the fine regulatory pathways leading to selective demethylation of a given methyllysine locus based on the methylation state of adjacent histone marks. A quantitative high throughput AlphaScreen has been developed to identify small molecule inhibitors based on a protocol published by NCGC and SGC [4].
Although AlphaScreen has significant advantages with its utility in a variety of epigenetic target assays, the primary screening data provided in this deposition should be used with caution due to the prevalence of screening artifacts. The top compound concentration tested was high (>100uM) in this assay, which increases number of actives and potential artifacts. An AlphaScreen counterscreen is highly recommended to be run against any putative actives to eliminate non-specific artifacts. Alternatively, one can use other AlphaScreen assays in PubChem to filter out promiscuous hits.
[1] Lee, J. et al. Distinct binding modes specify the recognition of methylated histone H3K4 and H4K20 by JMJD2A-tudor. Nat Struct Mol Biol. 15(1); 109-11. 2008. PMID: 18084306
[2] Yasgar, et al. Compound Management for Quantitative High-Throughput Screening. JALA. 2008 Apr;13(2):79-89. PMID: 18496600
[3] Inglese, et al. Quantitative high-throughput screening: a titration-based approach that efficiently identifies biological activities in large chemical libraries. Proc Natl Acad Sci. 1;103(31):11473-8. 2006. PMID: 16864780
[4] Quinn et al. A homogeneous method for investigation of methyl-dependent protein-protein interactions in epigenetics. Nucleic Acids Res., 38(2):e11. 2010. PMID: […]
[5] Baell,Holloway. New substructure filters for removal of pan assay interference compounds (PAINS) from screening libraries and for their exclusion in bioassays. J Med Chem. 53(7):2719-40. 2010. PMID: 20131845
NIH Molecular Libraries Probe Production Network [MLPCN]
NIH Chemical Genomics Center [NCGC]
Structural Genomics Consortium (SGC)
To each well of a 1,536w plate, 2ul of JMJD2A-Tudor (final 100nM) and 1ul biotinylated histone peptide methylated at Lys4 [b-H3(1-18)K4me3] (final 50nM) were added in 1x PBS buffer, pH 7.4, containing 0.01% Tween-20, using a nanoliter dispenser. Formation of a protein-peptide complex proceeded at room temperature for 30 min. A Kalypsys pin-tool transferred 23nl of library compound solution in DMSO to each well. Following a 30 min incubation of the protein-peptide complex with compounds at room temperature, a mixture of 40 µg/mL each streptavidin-coated donor and nickel chelate acceptor AlphaScreen beads (final 10 µg/mL) was added in a 1ul dispense for a final volume of 4ul, followed by a brief centrifugation (1000 rpm, 1 min). Plates were incubated protected from the light for 20 min at room temperature. Microplates were then read on an EnVision multilabel plate reader using the 1,536 plate HTS AlphaScreen aperture (excitation time 80 ms, measurement time 240 ms).
% is scaled to controls: 0 for no effect and ±100 for the full control effect; potency is read from the fitted curve at half-maximal effect.

Row | Structure (SMILES) | activity change, negative = inhibition | Potency
1 | Cc1ccc2nc(/C(C#N)=C/c3ccc(-c4ccc(C(=O)OC(C)C)cc4)o3)[nH]c2c1 | -5.6% (inactive) | –
2 | COc1ccc(Cn2ccc3nc(C)c(C(=O)Nc4ccc(C)c(F)c4)cc3c2=O)cc1 | -8.67% (inactive) | –
3 | Cc1ccc(/C=C(\C#N)C(=O)Nc2cc(C)ccc2C)cc1 | -13.4% (inactive) | –
4 | CC(C)(C)n1c(=O)[nH]c2c(c1=O)CCC2 | 4.4% (inactive) | –
5 | COc1ccc(CCNS(=O)(=O)c2cc(-c3cc(C)no3)ccc2C)cc1OC | -8.77% (inactive) | –
6 | Cc1nnc(SCC(=O)NNC(=O)c2ccc(Cl)cc2)n1CC1CCCO1 (stereo not drawn) | -2.01% (inactive) | –
7 | COc1ccc(NC(=S)NCC2CCN(c3ccc(OC)cc3)C2)cc1 (stereo not drawn) | – | 35.5 µM (active)
8 | Cc1cccc(NC(=O)Cn2c(=O)n(CCC(C)C)c(=O)c3cccnc32)c1 | -9.45% (inactive) | –
9 | CCCCN1C(=O)/C(=C2/C=CC=CN2C)SC1=S | – | 44.7 µM (active)
10 | CCc1nnc(NC(=O)c2ccc(S(=O)(=O)NC3CCCCC3)cc2)s1 | -5.81% (inactive) | –
11 | COC(=O)c1ccc(OC)c(Cn2c(=O)n(Cc3ccccc3)c(=O)c3c2c2cc(OC)ccc2n3C)c1 | -11.3% (inactive) | –
12 | COCCCNC(=O)[C@H]1N2C(=O)c3ccccc3C2SC1(C)C (stereo partly drawn) | – | 22.4 µM (active)
13 | CN(Cc1cncn1C)c1ncnc2ccc(-c3ccc4c(c3)OCO4)cc12 | -32.6% (inactive) | –
14 | COc1ccc(CNC(=O)CSc2n[nH]c(-c3ccc(F)cc3)n2)cc1 | -17.5% (inactive) | –
15 | CN(CC(=O)Nc1cccc(C(F)(F)F)c1)S(=O)(=O)c1cccs1 | 0.683% (inactive) | –
16 | O=C(c1ccc(S(=O)(=O)NCc2ccco2)cc1)N1CCN(c2ccccc2)CC1 | -30.3% (inactive) | –
17 | Cc1onc(-c2ccccc2Cl)c1C(=O)N(Cc1ccc(N(C)C)cc1)C(C)C | – | 39.8 µM (active)
18 | CCOc1ccc(N2C(=O)/C(=C/c3ccc(C)o3)N(C)C2=S)cc1 | – | 35.5 µM (active)
19 | CN(C)/C=C1/Nc2ccccc2C1=O | – | 50.1 µM (active)
20 | COc1ccccc1-n1cnc2cc(NS(=O)(=O)c3ccccc3)ccc21 | -24.5% (inactive) | –
21 | Cc1n[nH]c(=O)n1-c1ccc(Oc2ccccc2)cc1 | -11% (inactive) | –
22 | COc1ccc(CNC(=O)CC2Oc3ccc(C)cc3NC2=O)cc1 (stereo not drawn) | -3.27% (inactive) | –
23 | CCOC(=O)c1ccc(CN(Cc2ccccc2)S(=O)(=O)c2ccc(Cl)cc2)cc1 | 45% (inactive) | –
24 | Cc1cc(C)c2c(-c3ccc(F)cc3)c(C#N)c(=O)n(C)c2n1 | -9.54% (inactive) | –
25 | Cc1cccc(-n2c(SCC(N)=O)nc3c(oc4ccccc43)c2=O)c1 | -2.55% (inactive) | –
26 | COc1ccc(C2Nc3ccccc3C(=O)N2Cc2ccccc2)cc1Cn1nnc2ccccc21 (stereo not drawn) | -11.9% (inactive) | –
27 | CCCN(CCC)CCNC(=O)Cn1cnc2sc(C)c(S(=O)(=O)N3CCC(C)CC3)c2c1=O | -15.4% (inactive) | –
28 | CC1=C(C(=O)OCc2ccc(C)cc2)C(c2c(Cl)cccc2Cl)CC(=O)N1 (stereo not drawn) | 2.4% (inactive) | –
